# In PubChem BioAssay (NCATS):
# Inconclusive results are not listed. Activity calls are given as the source filed them. The call rests on the fitted dose curve; in most records, active means well fitted inhibition curve with a large enough effect; inconclusive means small, poorly fitted or top-dose-only effect; inactive means flat fitted curve, though single readings scatter. Non-standard residues stand in square brackets, D forms with d. Residues, ends and D or L forms follow the SMILES beside them. *: point of attachment. Nva = CCC[C@H](N)C(=O)O; Cbz = O=C(OCc1ccccc1)*
# Tested on: HEK293
# Assay: Cytotoxic Profiling of Annotated Libraries Using Quantitative High-Throughput Screening (AID 1296008); further: nearly all actives have a fitted effect of over 60% in size
# Settings: Five cell lines viability, CellTiter-Glo ATP luminescence, 48-72 h; max response: active compounds read low
# Excerpt: Cell-based phenotypic screening is a commonly used approach to discover biological pathways, novel drug targets, chemical probes and high-quality hit-to-lead molecules. Many hits identified from high-throughput screening campaign are ruled out through a series of follow-up potency, selectivity/specificity, and cytotoxicity assays. Prioritization of molecules with little or no cytotoxicity for a more in-depth downstream evaluation influence the future direction of projects, so cytotoxicity profiling of the screening libraries at early stage is essential for increasing the likelihood of candidate success. […] For the annotated library, we also examined the primary targets and mechanistic pathways regularly associated with cell death. To our knowledge, this is the first study to use high-throughput screening to profile large libraries for cytotoxicity assessment in both normal and cancer cell lines. In summary, the results generated here constitutes a valuable resource for the scientific community and provides insight on identifying cytotoxic compounds with particular mechanisms of action, and prioritizing compounds with suitable cytotoxicity profile for further evaluation.
# A pintool (Kalypsys) was used to transfer 23 nL of compound solution to the 1536-well assay plates. After 48 or 72 hr incubation at 37 degree Celsius, 5% CO2 and 95% humidity, 2.5 uL of CellTiter-Glo (Promega) was dispensed into each well using a dispenser (Aspect Automation, St. Paul, MN) with solenoid valves (Lee Valves, Westbrook CT). Plates were left at room temperature for 10 min before imaging the ATP-coupled luminescence using a ViewLux microplate imager (PerkinElmer, Waltham, MA).
# On the % scale 0 is the no-effect control and ±100 the full control effect; potency means the concentration at half of the fitted maximal effect.
SMILES,Potency,max response,outcome
CCC[C@@H](C=O)NC(=O)[C@H](CC(C)C)NC(=O)[C@H](CC(C)C)NC(=O)OCc1ccccc1 (Cbz-Leu-Leu-[Nva]-aldehyde),3720 nM (active),,
O=C(O)[C@H](CC(=O)N1C[C@@H]2CCCC[C@H]2C1)Cc1ccccc1,,-4.31% (inactive),
COC(=O)[C@@H]1[C@H]2C[C@@H]3c4[nH]c5ccccc5c4CCN3C[C@@H]2CC[C@@H]1O,,,inactive
Cn1cc(-c2cnn3c(N)c(Br)c([C@H]4CCCNC4)nc23)cn1,418 nM (active),,
CC1=C(C(=O)Nc2cc3cn[nH]c3cc2F)C(c2ccc(Cl)cc2F)N=C(c2ccnc(Cl)c2)N1 (stereo not given),13200 nM (active),,
CNC(=O)c1cccc(-c2ccc3c(N4CCOC[C@H]4C)nc(N4CCOC[C@H]4C)nc3n2)c1,105 nM (active),,
O=c1ccn([C@@H]2O[C@H](CO)[C@H](O)[C@@H]2F)c(=O)[nH]1,,-5.58% (inactive),
N#CC(=C(O)c1ccc(Cl)cc1Cl)c1nc2cc(Cl)ccc2c(=O)[nH]1,,1.08% (inactive),
Nc1ncn([C@@H]2O[C@H](CO)[C@@H](O)[C@@H]2O)c(=O)n1,4180 nM (active),,
COc1cc2ncnc(Nc3cccc(Br)c3)c2cc1OC,,-29.7% (inactive),
CCOc1cc2ncc(C#N)c(Nc3ccc(OCc4ccccn4)c(Cl)c3)c2cc1NC(=O)C=CCN(C)C,3320 nM (active),,
C#Cc1cccc(Nc2ncnc3cc(OCCOC)c(OCCO)cc23)c1,16600 nM (active),,
O=C(O)C(=O)Nc1cccc(C2=NN=N[N]2)c1,,-1.4% (inactive),
CN[C@@H]1C[C@H]2O[C@@](C)([C@H]1OC)n1c3ccccc3c3c4c(c5c6ccccc6n2c5c31)C(=O)N[C@H]4O,469 nM (active),,
Cc1cn([C@@H]2O[C@H](CO)[C@@H](O)[C@H]2F)c(=O)[nH]c1=O,,-1.3% (inactive),
CCCCCCCCCCCCc1ccc(S(=O)(=O)Nc2nncs2)cc1,,,inactive
COc1ccc(S(=O)(=O)Nc2cccnc2Nc2ccc(O)cc2)cc1,935 nM (active),,
C[N+](C)([O-])CCNc1ccc(NCC[N+](C)(C)[O-])c2c1C(=O)c1c(O)ccc(O)c1C2=O,5260 nM (active),,
Nc1ccc(C(=O)Nc2cccc(-c3nc(N4CCOCC4)c4oc5ncccc5c4n3)c2)cn1,3260 nM (active),,
N#Cc1c(C2CCNCC2)cc(-c2c(O)cccc2OCC2CC2)nc1N,20900 nM (active),,

SMILES,Potency,max response,outcome
COc1cc(OC)c(C=CS(=O)(=O)Cc2ccc(OC)c(NCC(=O)O)c2)c(OC)c1,118 nM (active),,
COc1cc(C[C@@H](CO)[C@H](CO)Cc2ccc(O)c(OC)c2)ccc1O,,-2.88% (inactive),
CNC(=O)Nc1ccc(-c2nc(N3CC4CCC(C3)O4)c3cnn(C4CCC5(CC4)OCCO5)c3n2)cc1,6.6 nM (active),,
CC1(C)O[C@@H]2C[C@H]3[C@@H]4CCC5=CC(=O)C=C[C@]5(C)[C@@H]4[C@@H](O)C[C@]3(C)[C@]2(C(=O)CO)O1,,,inactive
Cc1ccc([N+](=O)[O-])cc1S(=O)(=O)N(C)N=Cc1cnc2ccc(Br)cn12,23.5 nM (active),,
Oc1ccc(-c2ccc(-c3cc(Nc4cccc(CNC5CC5)c4)n[nH]3)cc2)c(O)c1,1180 nM (active),,
Cc1cc(Nc2ncc3c(n2)N(C)C(=O)N(c2cc(NC(=O)c4cccc(C(F)(F)F)c4)ccc2C)C3)n(C)n1,418 nM (active),,
COc1cccc2c1C(=O)c1c(O)c3c(c(O)c1C2=O)C[C@@](O)(C(C)=O)C[C@H]3O[C@H]1C[C@H](N)[C@H](O)[C@H](C)O1,66.2 nM (active),,
CON=C(C(=O)N[C@@H]1C(=O)N2C(C(=O)O)=C(CSC(=O)c3ccco3)CS[C@H]12)c1csc(N)n1,,,inactive
c1cc(CN2CCCNCCNCCCNCC2)ccc1CN1CCCNCCNCCCNCC1,,,inactive
O=C(C=Cc1ccc(CN(CCO)CCc2c[nH]c3ccccc23)cc1)NO,372 nM (active),,
COc1ccc(Nc2cc(-c3cnc(N)nc3)nc(N3CCOCC3)n2)cn1,1870 nM (active),,
CC(C)(N)c1ccc(-c2nc3ccccc3nc2-c2ccccc2)cc1,59 nM (active),,
C=C(C)[C@@H]1CC[C@]2(C)CC[C@]3(C)[C@H](CC[C@@H]4[C@@]5(C)CC[C@H](O)C(C)(C)[C@H]5CC[C@]43C)[C@@H]12,,,inactive
OC[C@H]1OC(O)C[C@@H](O)[C@H]1O (stereo not given in full),,,inactive
CC(=O)OCC(=O)[C@@]12N=C(C)O[C@H]1C[C@H]1[C@@H]3CCC4=CC(=O)C=C[C@]4(C)[C@@H]3[C@@H](O)C[C@@]12C,,-6.3% (inactive),
CN[C@H](CC(C)C)C(=O)N[C@H]1C(=O)N[C@@H](CC(N)=O)C(=O)N[C@@H]2C(=O)N[C@H]3C(=O)N[C@H](C(=O)N[C@H](C(=O)O)c4cc(O)cc(O)c4-c4cc3ccc4O)[C@H](O)c3ccc(c(Cl)c3)Oc3cc2cc(c3O[C@@H]2O[C@H](CO)[C@@H](O)[C@H](O)[C@@H]2O[C@H]2C[C@](C)(N)[C@H](O)[C@H](C)O2)Oc2ccc(cc2Cl)[C@H]1O,,-10.3% (inactive),
CCN(CC)Cc1ccc2cc(COC(=O)Nc3ccc(C(=O)NO)cc3)ccc2c1,418 nM (active),,
NS(=O)(=O)OC[C@@H]1C[C@@H](n2ccc3c(N[C@H]4CCc5ccccc54)ncnc32)C[C@H]1O,526 nM (active),,
COc1cc(CCc2cc(NC(=O)c3ccc(N4C[C@@H](C)N[C@@H](C)C4)cc3)n[nH]2)cc(OC)c1,2960 nM (active),,
